# Results reported in PubChem BioAssay AID652174 (National Center for Advancing Translational Sciences (NCATS), 2013).
# Calls of active or inactive are those of the source. The call rests on the fitted dose curve; in most records, active means well fitted curve in the direction sought with a large enough effect; inactive means no such curve, though single readings can be large or run the other way.
# Target: Ubiquitin carboxyl-terminal hydrolase 2 (Homo sapiens) (UniProt O75604)
# Experiment: Confirmation Assay for Inhibitors of Ubiquitin-specific Protease USP2a Using CHOP2 as the Reporter: SAR
# Conditions: USP2 core, Ub-CHOP2 reporter, fluorescence 485/531
# Description: Homeostasis of cellular proteins is maintained through a combination of synthesis and degradation. The pathway that accounts for the majority of protein degradation is the ubiquitin-proteasomal pathway. Ubiquitin (Ub) is highly conserved in all cells and the generation of a multi-Ub chain typically targets proteins for degradation by the proteasome. However, ubiquitination is highly reversible and dynamic. Deubiquitination, the reverse process, is catalyzed through the action of enzymes referred to as isopeptidases or deubiquitinating enzymes (DUBs). This group of enzymes is collectively responsible for maintaining adequate pools of free ubiquitin and regulating the ubiquitination status of cellular proteins. […] Thus, this coupled assay gives a fluorescent read-out at excitation/emission wavelengths of 485/531. […]
# The assay buffer, prepared fresh at the day of the assay, contains 20mM Tris-HCl pH 8.0, 2mM CaCl2, 2mM beta-Mercaptoethanol, 0.05% CHAPS. […] Plates were read after 60min RT incubation on a ViewLux (Perkin Elmer) plate reader using the following wavelengths Ex 485nm /Em 531nm. […] Concentration-response curves were fitted to the normalized data and the concentration-response curves were then classified based on curve quality (r2), response magnitude and degree of measured activity. The time zero reading was used to flag fluorescence artifacts. […]
# Chain of Ubiquitin carboxyl-terminal hydrolase 2 (Homo sapiens) (O75604 whole entry, looked up): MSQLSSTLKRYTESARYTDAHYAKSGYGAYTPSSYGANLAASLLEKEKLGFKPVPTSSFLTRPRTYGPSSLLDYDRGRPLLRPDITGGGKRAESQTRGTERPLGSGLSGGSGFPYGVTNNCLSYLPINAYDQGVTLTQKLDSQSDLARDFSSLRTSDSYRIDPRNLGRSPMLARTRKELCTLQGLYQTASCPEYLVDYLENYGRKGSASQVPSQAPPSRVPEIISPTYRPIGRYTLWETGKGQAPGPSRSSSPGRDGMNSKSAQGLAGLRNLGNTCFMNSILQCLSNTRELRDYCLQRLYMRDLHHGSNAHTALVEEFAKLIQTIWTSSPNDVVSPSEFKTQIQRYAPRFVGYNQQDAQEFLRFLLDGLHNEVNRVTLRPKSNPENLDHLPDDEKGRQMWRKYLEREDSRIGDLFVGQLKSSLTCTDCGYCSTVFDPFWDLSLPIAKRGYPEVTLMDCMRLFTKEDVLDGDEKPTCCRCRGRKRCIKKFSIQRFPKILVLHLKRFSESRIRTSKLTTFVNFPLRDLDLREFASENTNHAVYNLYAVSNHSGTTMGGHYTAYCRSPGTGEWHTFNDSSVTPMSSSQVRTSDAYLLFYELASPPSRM
row,SMILES,Potency
1,Cc1ccc(S(=O)(=O)Nc2ccccc2C(=O)Nc2nc(-c3ccccc3)cs2)cc1,11.3 µM (active)
2,Cc1ccc(S(=O)(=O)Nc2ccccc2C(=O)Nc2nc(-c3ccc(Cl)cc3)cs2)cc1,5.65 µM (active)
